# In PubChem BioAssay AID624308 (National Center for Advancing Translational Sciences (NCATS), 2012):
# Results filed as inconclusive are left out. Activity calls are given as the source filed them. Calls come from the whole dose curve; as a rule, active = well fitted inhibition curve with a large enough effect; inconclusive = small, poorly fitted or top-dose-only effect; inactive = flat fitted curve, though single readings scatter.
# Biological target: Peptidyl-prolyl cis-trans isomerase NIMA-interacting 1 (Homo sapiens) (UniProt Q13526)
# Sequence (Q13526 whole entry, looked up): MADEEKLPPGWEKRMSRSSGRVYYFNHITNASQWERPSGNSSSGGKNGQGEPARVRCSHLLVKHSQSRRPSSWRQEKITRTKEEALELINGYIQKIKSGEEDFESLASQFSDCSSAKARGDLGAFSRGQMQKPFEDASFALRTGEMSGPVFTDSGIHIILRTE
# Experiment: qHTS Assay to Find Inhibitors of Pin1: Hit Validation
# Settings: Pin1 FP peptide displacement, HiFluor488 probe; series mostly up to 57.5 µM
# Text: The unique chemical properties of Pro allow for the adoption of two completely distinct amide bond conformations (cis and trans). Peptidyl-prolyl cis/trans isomerases (PPIases) are evolutionary conserved enzymes that catalyze cis/trans isomerization of peptidyl-prolyl peptide bonds. Distinct from all other PPIases such as cyclophilins and FK506-binding proteins (FKBPs), Pin1 binds a subset of phos.Ser/Thr-Pro-containing proteins using its protein-targeting WW domain and isomerizes only specific phos.Ser/Thr-Pro bonds, which cannot be effectively catalyzed by other known PPIases. Pin1-catalyzed conformational regulation can control a spectrum of activities of many key regulators in diverse cellular processes such as cell growth, genotoxic and other stress responses, immune response, germ cell development, neuronal differentiation and survival. Pin1 has emerged as a novel molecular timer that modulates its multiple targets at various steps of a given cellular process to synergistically control the amplitude and duration of a cellular response or process. Importantly, Pin1 is tightly regulated by multiple levels and its deregulation has an important role in a growing number of pathological conditions, including cancer, Alzheimer's disease, aging, asthma and microbial infection, providing a potentially new therapeutic option. The goal of this screen is to find small-molecule inhibitors of Pin1 using a fluorescence polarization competition assay. A HiFluor-488-labeled peptide binds to the active site of Pin1 and can be displaced by compounds. Compounds were screened as a concentration-titration series that ranged from 57 uM to 0.7 nM. This is the hit validation to test the hits identified in the primary screen. NIH Molecular Libraries Probe Production Network [MLPCN] NIH Chemical Genomics Center [NCGC] MLPCN Grant: R03 DA031663 PI Name: Dr. Kun Ping Lu, Beth Israel Deaconess Medical Center
# Pin1 (0.6 uM) was dispensed into black, solid 1536-well plates at 2 uL/well in 10 mM HEPES (pH 7.5), 10 mM NaCl, 0.01% Tween20, 1 mM DTT, and 1% glycerol. Then, 23 nL of compounds or DMSO were delivered to each well using a pin tool. Two uL of Pin1-1b-HiFluor488 peptide (10 mM HEPES (pH 7.5), 10 mM NaCl, 0.01% Tween20, 1 mM DTT, and 1% glycerol, 0.02 uM Pin1-1b-HiFluor488) was then dispensed, and plates were incubated at room temperature for 10 min. The plates were measured on a ViewLux plate reader for fluorescence polarization signal using a 480/20 nM nm excitation filter and 540/25 nM nm S and P emission filters with a 20 second exposure. The %Activity was determined from the corrected fluorescence polarization values. Unlabeled Pin1-1c peptide was used as a control (3.5 mM two-fold serial; 20 uM final concentration) along with a 1x (0.3 uM) and 0x (no-enzyme) Pin1 enzyme control to normalize %Activity of identified inhibitors; 0x enzyme values corresponded to 100%Activity (full inhibition), while 1x Pin1 enzyme values were used to normalize 0%Activity (no inhibition). Concentration-response curves were fitted to the signals arising from the resulting fluorescence polarization. The concentration-effect curves were then classified based on curve quality (r2), response magnitude and degree of measured activity, and compounds were subsequently categorized based on their curve class. […] Keywords: Peptidyl prolyl isomerase, Pin1, fluorescence polarization, MLSMR, MLPCN, NIH Roadmap, qHTS, NCGC
row,Structure (SMILES),Potency
1,COc1ccccc1Nc1ccc2c(O)cc(S(=O)(=O)O)cc2c1,1.2 µM (active)
2,CCCCCC(=O)Nc1cc(S(=O)(=O)O)cc2cc(S(=O)(=O)O)cc(O)c12,1.69 µM (active)
3,CC(=O)Nc1ccc(Nc2c3c4c(cccc4n(C)c2=O)C(=O)c2ccccc2-3)cc1,3.38 µM (active)
4,O=S(=O)(Nc1cc(Sc2ncn[nH]2)c(O)c2ccccc12)c1ccccc1,inactive
5,COc1cccc2c1C(=O)c1c(O)c3c(c(O)c1C2=O)C[C@](O)(C(C)=O)C[C@H]3O[C@@H]1C[C@@H](N)[C@@H](O)[C@@H](C)O1,inactive
6,O=S(=O)(O)c1ccc(O)c2cc(Nc3ccccc3)ccc12,1.69 µM (active)
7,COc1ccc(S(=O)(=O)Nc2cc(Sc3ncn[nH]3)c(O)c3ccccc23)cc1,inactive
8,Cc1ccc2nc(-c3ccc(N=Nc4cc(S(=O)(=O)O)c5ccccc5c4O)cc3)sc2c1S(=O)(=O)O,3.01 µM (active)
9,O=S(=O)(O)c1cc(O)c2cc(Nc3ccccc3)ccc2c1,10.7 µM (active)
10,O=C1c2ccccc2C(=O)c2c(O)c(O)cc(O)c21,26.9 µM (active)
